Screening data (PubChem)
TDP-43 tox inh = qHTS of TDP-43 Inhibitors: NCGC Sytravon Library Screen; yeast TDP-43 toxicity rescue, BacTiter-Glo growth, 24 h; Potency, µM (top dose mostly 46.1 µM), actives largely listed as activators; hit rate 0.45% among 45,000; AID 1347073, 2019; active = well fitted activation curve with a large enough effect; also: 0% is about no effect; nearly all actives have a fitted effect of over 55% in size
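TDP-43-expressing yeast, pregrown in raffinose, seeded at OD600 0.02 in galactose medium with compound for 24 hr at 30 deg C. Growth read by BacTiter-Glo luminescence, so rescue of toxicity appears as activation.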
Starred values were filed as active, the others as inactive. This excerpt belongs to a sample that is enriched for hits. Potency is read from the fitted curve at half-maximal effect.

For COc1ccc(CNc2ncnc3c2[nH]c2cc(OC)c(OC)cc23)cc1 the results were TDP-43 tox inh inactive.
Screening O=C(NCc1ccco1)c1ccc2c(c1)N(Cc1ccc(F)cc1)C(=O)c1ccccc1S2(=O)=O returned TDP-43 tox inh inactive.
For COc1cc(C(=O)NCc2ccc(-c3nc4ccccc4s3)cc2)cc(OC)c1OC the results were TDP-43 tox inh inactive.
COC(=O)Oc1ccc(/C=C/C(=O)OC(C)C)cc1OC(=O)OC was read as TDP-43 tox inh 14.1µM*.
CCCOc1ccc(CNC(=O)C(C)n2nc(C)n3c(cc4occc43)c2=O)cc1 (stereo unspecified) was read as TDP-43 tox inh inactive.
Screening Cc1nn(CC(=O)NCCc2ccccc2Cl)c(=O)c2nn(-c3ccccc3)c(C)c12 returned TDP-43 tox inh inactive.
`CCOc1ccccc1NC(=O)N1CCC2(CC1)Oc1ccccc1C(=O)N2Cc1ccccc1F` gave TDP-43 tox inh inactive.
`C=CCNC(=O)Nc1ccc2nc(C)sc2c1` gave TDP-43 tox inh inactive.
`COc1cc(/C=C(\C#N)C(=O)Nc2cccc3ncccc23)cc(OC)c1OC` gave TDP-43 tox inh inactive.
For Cc1ccc(C(=O)Nc2c(C(=O)NCc3ccc(Cl)cc3)sc3nc(C)cc(C)c23)cc1 the results were TDP-43 tox inh inactive.
For Cc1cccc(CSCCNC(=O)CN(c2ccccc2)S(=O)(=O)N(C)C)c1 the results were TDP-43 tox inh inactive.
For Cc1onc(-c2ccccc2)c1C(=O)N1CCN(S(=O)(=O)c2ccccc2Br)CC1 the results were TDP-43 tox inh inactive.
`CCC(C)C(=O)Nc1nc2ccc(OC)cc2s1` (stereo unspecified) gave TDP-43 tox inh 11.2µM*.
For Cc1ccc(C)c(CN2C(=O)c3ccccc3S(=O)(=O)c3ccc(C(=O)N4CCN(c5ccccc5F)CC4)cc32)c1 the results were TDP-43 tox inh inactive.
`O=C(NCCN1CCN(c2cccc(Cl)c2)CC1)C1COc2ccccc2C1` (stereo unspecified) gave TDP-43 tox inh inactive.
Screening O=S(=O)(NCc1csc(-c2ccccc2)n1)c1ccccc1 returned TDP-43 tox inh inactive.
`CCOc1cc(/C=C2/C(=O)ON=C2C)ccc1OCc1ccccc1` gave TDP-43 tox inh inactive.
For COc1ccc(Br)cc1CNC(=O)C(C)n1nc(C)n2c(cc3occc32)c1=O (stereo unspecified) the results were TDP-43 tox inh inactive.
O=C(NC(=S)Nc1cccc2cnccc12)c1ccccc1 was read as TDP-43 tox inh inactive.
For O=C(c1ccc2c(c1)N(Cc1ccccc1)C(=O)c1ccccc1S2(=O)=O)N1CCN(c2ccccn2)CC1 the results were TDP-43 tox inh inactive.
For CC1CCN(C(=O)c2ccc3c(c2)N(Cc2ccccc2)C(=O)c2ccccc2S3(=O)=O)CC1 the results were TDP-43 tox inh inactive.
`CCOc1ccc(OCC)c(NC(=O)c2ccc(-c3ccccc3)s2)c1` gave TDP-43 tox inh inactive.
Screening Cc1cc(NCc2ccccn2)n2ncc(-c3ccccc3)c2n1 returned TDP-43 tox inh 8.91µM*.
For O=C(Nc1ccc2ccccc2c1)c1ccccc1O the results were TDP-43 tox inh inactive.
`O/N=C/c1ccc(OCc2ccccc2)c(Cl)c1` gave TDP-43 tox inh 10µM*.
`Cc1cc(OCC(=O)NCC2(N3CCN(C)CC3)CCCCC2)cc(C)c1Cl` gave TDP-43 tox inh inactive.
Screening COc1ccc(N2CCN(C(=S)NC(=O)c3cccs3)CC2)c([N+](=O)[O-])c1 returned TDP-43 tox inh 28.2µM*.
Screening Cc1cccc(OCc2ccc(-c3nc(C#N)c(NCCN(C)C)o3)o2)c1 returned TDP-43 tox inh inactive.
Screening Cc1cccc(C)c1NC(=O)/C(C#N)=C/c1ccsc1 returned TDP-43 tox inh 20µM*.
CCOC(=O)c1cccc(NC(=O)N2Cc3ccccc3Oc3ncccc32)c1 was read as TDP-43 tox inh inactive.
Screening COc1cccc(CNC(=O)c2ccc3c(c2)nc2n3CCCCC2)c1OC returned TDP-43 tox inh inactive.
For NC(=O)N/N=C/c1coc2ccc3ccccc3c2c1=O the results were TDP-43 tox inh inactive.
`CCCSc1ncc(Cl)c(C(=O)Nc2sc3c(c2C(=O)NCC)CCCC3)n1` gave TDP-43 tox inh inactive.
For Cc1ccccc1-n1c(SCC(=O)Nc2ccc(Cl)cc2Cl)nc(O)cc1=O the results were TDP-43 tox inh inactive.
`Cc1cccc(C(C)C)c1NC(=O)Cn1c(=O)oc2cc(S(=O)(=O)N3CCCC3)ccc21` gave TDP-43 tox inh inactive.
CCOC(=O)c1oc2c(c1C)-c1nn(Cc3cccc(Cl)c3)cc1CC2 was read as TDP-43 tox inh inactive.
For O=C(COc1ccc(F)cc1)Nc1ccc(Cl)c(-c2nc3ccccc3[nH]2)c1 the results were TDP-43 tox inh inactive.
CCOC(=O)c1ccc(NC(=O)C(CC)Sc2nc3ncccc3o2)cc1 (stereo unspecified) was read as TDP-43 tox inh inactive.
For Cc1cc(F)ccc1NCc1ccccc1[N+](=O)[O-] the results were TDP-43 tox inh inactive.
For CSc1ccc(CCNC(=O)C(C)n2nc(C)c3sc4ccccc4c3c2=O)cc1 (stereo unspecified) the results were TDP-43 tox inh inactive.
Cc1ccc(C)c(CN2C(=O)c3ccccc3S(=O)(=O)c3ccc(C(=O)N4CCN(c5ccccn5)CC4)cc32)c1 was read as TDP-43 tox inh inactive.
Cc1ccc(COc2ccc3oc(-c4ccccc4)c(C(=O)O)c3c2)cc1 was read as TDP-43 tox inh inactive.
Screening O=S(=O)(c1cccc(-c2nnc(SCc3ccc(Cl)cc3)o2)c1)N1CCCCC1 returned TDP-43 tox inh inactive.
Screening Cc1ccc(C(=O)N2c3ccc(C)cc3C(C)(c3ccccc3)CC2(C)C)cc1 (stereo unspecified) returned TDP-43 tox inh inactive.
Screening C/C(=C\C(=S)Nc1ccccc1)Nc1ccc2ccccc2c1 returned TDP-43 tox inh 14.1µM*.
Screening O=C(CCCn1c(=O)c2sccc2n(Cc2ccc(Cl)cc2)c1=O)NCc1ccc2c(c1)OCO2 returned TDP-43 tox inh inactive.
COc1cccc2cc(C(=O)OCC(=O)NC3CCCC(C)C3C)c(=O)oc12 (stereo unspecified) was read as TDP-43 tox inh inactive.
Screening O=C(Nc1ccc(Br)cc1F)N1CCC2(CC1)Oc1ccccc1C(=O)N2Cc1ccccc1F returned TDP-43 tox inh inactive.
`Cc1ccc(NC(=O)COc2ccc(-c3nn(C)c(=O)c4ccccc34)cc2)c(C)c1` gave TDP-43 tox inh inactive.
For COc1ccc(N2CCN(c3oc(/C=C/c4ccc(F)cc4)nc3C#N)CC2)cc1 the results were TDP-43 tox inh inactive.
Screening O=C(Nc1nccs1)c1cc2c(s1)CCCCC2 returned TDP-43 tox inh 7.08µM*.
Cc1ccc2nc(-c3cccc(NC(=O)CSc4ccc(Cl)cc4)c3)oc2c1 was read as TDP-43 tox inh inactive.
For COc1cccc(-c2nc3ccccc3s2)c1O the results were TDP-43 tox inh inactive.
Cc1cccc2c1N(Cc1ccccc1OCCC(C)C)C(=O)C2=O was read as TDP-43 tox inh inactive.
`O=C(CCl)N=c1sccn1Cc1ccc(Cl)cc1Cl` gave TDP-43 tox inh 20µM*.
Screening COc1ccc(C(=O)NC(=S)N2CCCCC2)cc1[N+](=O)[O-] returned TDP-43 tox inh inactive.
CN(C)c1nc(Oc2ccc(/C=N/O)cc2)nc(N(C)C)n1 was read as TDP-43 tox inh 11.2µM*.
`COc1cc(/C=C2\C(=O)ON=C2c2ccccc2)cc(OC)c1OC` gave TDP-43 tox inh 11.2µM*.
Screening CCOc1cc(-c2nc3ccccc3s2)ccc1O returned TDP-43 tox inh 22.4µM*.
`CCn1c(-c2cc(-c3ccc(C)cc3)nc3ccccc23)n[nH]c1=S` gave TDP-43 tox inh inactive.
